Most compounds without a hit are left out; they make up all but 3.9% or so of the library.
Wnt bcat act: activates Wnt/beta-catenin signaling in a reporter cell assay | activator, plate reader | activation, % at 9.35 µM | actives 1.2% (n = 300,000) | AID 743398; in the data active means activation above about 30%, passing the limit was not always enough; inconclusive means no clear call, values can overlap the other calls;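 further: 0% = neutral control wells and 100% = positive control wells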
HSF1 inhib: HSF1 inhibition. NIH3T3-HGL HSE-luciferase, MG132-induced, luminescence 8 h; stronger effect = lower value. activity change, negative = inhibition, % at 7.5 µM (by protocol). actives 0.77% (n = 300,000). AID 2098;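 active means more than half of replicate wells show activity change below -50%, luminescence cut by over half; inconclusive means some wells, but at most half, below -50%; inactive means no replicate well below -50%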;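 further: luciferase reports HSF-1 transcriptional activity via heat shock element; 0% = median of DMSO wells and -100% = zero luminescence signal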
HSF1 activator: increases HSF-1 driven luciferase reporter signal. NIH3T3-HGL HSF-1 luciferase reporter, MG132, 8 h; 100% = twice DMSO control signal. activation, % at 9 µM. actives 1.7% (n = 300,000);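 active means mean replicate activation of at least 50% with a set share of replicates each reaching 50%; inconclusive means only one of those two conditions met; inactive means mean below 50% and too few replicates reaching it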;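 further: 0% = median of the neutral control wells and 100% = twice that signal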
MITF act: increases MITF-driven TRPM1 promoter luciferase signal; SK-MEL-5 TRPM1-promoter luciferase, 24 h; % of positive control, neutral wells = 0; activation, % at 12.5 µM; actives 0.75% (n = 300,000); AID 588334;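 active means mean activation of at least 80% with every replicate also reaching 80%; inconclusive means mean reaches 80% but some replicate falls short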;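 further: 0% = neutral control wells and 100% = parthenolide positive control wells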
esBAF inh: SWI/SNF esBAF complex inhibition; mouse ES cells, Bmi1-luciferase knock-in reporter, 24 h; 100% = twice the neutral-well signal; reporter increase, % at 12.5 µM; actives 2% (n = 350,000); AID 602393; in the data active means activation above about 40%; inconclusive means no clear call, values can overlap the other calls;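 further: 0% = median of the plate's neutral control wells and 100% = double that signal; a rise in the Bmi1 reporter signal indicates esBAF inhibition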
Ring1 derepress: esBAF inhibition confirmed by Ring1 de-repression; shares compounds with esBAF inh; fold change at 33 µM; mouse ESC E14, Ring1 mRNA RT-qPCR fold change; 550 tested, under 10 active;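 active means Ring1 gene expression raised more than 2-fold over untreated cells in both replicates at either tested dose; inconclusive means only one replicate above 2-fold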;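 further: Ring1 transcript normalised to actin housekeeping signal by TaqMan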
Fgf4 repress: confirmation of esBAF inhibitors: Fgf4 repression in mouse ESCs | shares compounds with esBAF inh | mouse ESC E14, Fgf4 mRNA qPCR fold change; stronger effect = lower value | Fgf4 expression fold change at 33 µM | actives 4% (n = 550) | AID 743177;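 active means Fgf4 expression under 0.8 fold of control in both repeat measurements at one or both tested doses; inconclusive means under 0.8 fold in just a single repeat measurement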;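 further: Fgf4 transcript normalised to actin in duplex TaqMan qPCR; cells exposed to compound for 24 h before lysis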
Bmi1 derepress: de-represses Bmi1 in mouse ESCs, confirming esBAF inhibition. shares compounds with esBAF inh. mouse ESE14 ES cells, Bmi1 mRNA qPCR fold; stronger effect = higher value. fold change at 33 µM. 550 tested, under 10 active;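 active means Bmi1 expression fold change above 6 at either tested concentration, seen in replicate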
A549 cytotox: kills or reduces viability of A549 cells | A549 cytotoxicity, plate reader | cell viability change % (negative = cytotoxic), % at 25 µM, hits read low | 550 tested, under 10 active | shares compounds with esBAF inh; call rule not given here
HepG2 tox SP: kills or reduces viability of HepG2 cells; shares compounds with esBAF inh; HepG2 cytotoxicity, plate reader; stronger effect = lower value; activity change, negative = inhibition, % at 25 µM; actives 4% (n = 550); AID 743189; in the data active means activity change below about -50%
HEK293 cytotox SP: cytotoxicity in HEK293 cells; plate reader; shares compounds with esBAF inh; activity change, negative = inhibition, % at 25 µM, hits read low; actives 3% (n = 550); AID 743190; in the data active means activity change below about -38%, passing the limit was not always enough
* hit, by the source's call.

CC(C)NC(=O)N(C)C[C@H]1Oc2c(NS(=O)(=O)c3ccc(Cl)cc3)cccc2C(=O)N([C@@H](C)CO)C[C@@H]1C was read as esBAF inh 0.4.
Screening CCC(NC(=O)c1cc(COc2cc(C)c(Cl)c(C)c2)on1)c1ccncc1 (stereo unspecified) returned Wnt bcat act -1.1, HSF1 inhib 2.0, HSF1 activator 18.4, MITF act 4.0 and esBAF inh 0.5.
Screening O=C(Nc1ccc2c(c1)OCCO2)c1ccccc1 returned HSF1 inhib 12.1, HSF1 activator 29.3, MITF act 38.0 and esBAF inh -9.8.
Screening Cc1cc2oc(=O)cc(CN3CCC(C)CC3)c2c(C)c1Cl returned Wnt bcat act 8.4, HSF1 inhib 19.0, HSF1 activator 25.5, esBAF inh 58.8*, Ring1 derepress 1.05, Fgf4 repress 0.851, Bmi1 derepress 1.43, A549 cytotox -20.8, HepG2 tox SP -33.8 and HEK293 cytotox SP -21.8.
For c1ccc2c(c1)Nc1cc3ccccc3cc1O2 the results were Wnt bcat act 6.9, MITF act 44.2, esBAF inh 84.0*, Ring1 derepress 1.27, Fgf4 repress 0.903, Bmi1 derepress 1.49, A549 cytotox -1.7, HepG2 tox SP -1.1 and HEK293 cytotox SP -8.5.
COc1cccc(-c2cc(C(=O)NC3CCCCC3)no2)c1 was read as Wnt bcat act 4.1, HSF1 inhib 20.1, HSF1 activator 24.1, MITF act 115.3*, esBAF inh 59.4*, Ring1 derepress 1.23, Fgf4 repress 0.877, Bmi1 derepress 1.36, A549 cytotox -4.0, HepG2 tox SP -17.9 and HEK293 cytotox SP -6.0.
For O=C(Nc1ccccc1Cl)c1cc(=O)c2ccccc2o1 the results were Wnt bcat act 11.0, HSF1 inhib 20.2, HSF1 activator 15.4, esBAF inh 73.1*, Ring1 derepress 1.18, Fgf4 repress 1.04, Bmi1 derepress 1.08, A549 cytotox -5.2, HepG2 tox SP -7.3 and HEK293 cytotox SP -10.1.
O=C(NC1CCC1)[C@@H]1[C@@H](CO)[C@@H]2Cn3c(ccc(-c4cccc(F)c4)c3=O)[C@H]1N2Cc1cocn1 was read as esBAF inh -3.8.
CN1C(=O)c2cc(NC(=O)C3CCCCC3)ccc2OC[C@@H]2O[C@@H](CC(=O)NC3CCCC3)CC[C@@H]21 was read as esBAF inh 3.3.
`O=C(NC1CCCC1)c1cc(-c2ccccc2O)on1` gave Wnt bcat act 2.0, HSF1 inhib 30.7, HSF1 activator inconclusive, MITF act 106.0*, esBAF inh 60.6*, Ring1 derepress 1.29, Fgf4 repress 0.803, Bmi1 derepress 1.42, A549 cytotox -13.1, HepG2 tox SP 9.3 and HEK293 cytotox SP -5.9.
CCCCOC(=O)Nc1ccc(C(N)=O)cc1 was read as HSF1 inhib 6.1, HSF1 activator 7.3, MITF act 47.7 and esBAF inh inconclusive.
Screening CCS(=O)(=O)NCC[C@H]1CC[C@@H](NC(=O)C2CCCCC2)[C@H](CO)O1 returned esBAF inh 2.8.
O=C(C[C@@H]1C=C[C@@H](NC(=O)c2ccc(F)cc2)[C@@H](CO)O1)NCCc1ccccc1 was read as esBAF inh 3.7.
Screening CCc1nonc1NC(=O)c1oc2ccc(C)cc2c1C returned Wnt bcat act 15.4, HSF1 inhib 2.2, HSF1 activator 15.7, MITF act 63.9 and esBAF inh 39.6.
Nc1cc2c3ccccc3ccc2c2ccccc12 was read as Wnt bcat act 2.9, MITF act -1.8, esBAF inh 79.0*, Ring1 derepress 0.641*, Fgf4 repress 0.475*, Bmi1 derepress 37.1*, A549 cytotox -11.5, HepG2 tox SP -19.6 and HEK293 cytotox SP -118.9*.
CS(=O)(=O)N1CCN(c2nc3ccccc3s2)CC1 was read as HSF1 inhib 3.6, HSF1 activator 3.8, MITF act 67.3, esBAF inh 65.2*, Ring1 derepress 1.12, Fgf4 repress 1.11, Bmi1 derepress 1.1, A549 cytotox -11.2, HepG2 tox SP -16.4 and HEK293 cytotox SP -6.6.
O=C(NC1CCCCC1)c1cc(-c2cccc(Cl)c2)on1 was read as Wnt bcat act 17.5, HSF1 inhib 7.9, HSF1 activator 37.9, MITF act 95.0*, esBAF inh 60.3*, Ring1 derepress 1.23, Fgf4 repress inconclusive, Bmi1 derepress 1.84, A549 cytotox -10.5, HepG2 tox SP -7.9 and HEK293 cytotox SP -4.1.
For O=C(Nc1cccc(F)c1)c1c(O)c2ccccc2[nH]c1=O the results were Wnt bcat act 8.7, HSF1 inhib 3.1, HSF1 activator 32.1, esBAF inh 79.9*, Ring1 derepress 0.994, Fgf4 repress 0.947, Bmi1 derepress 1.33, A549 cytotox 5.8, HepG2 tox SP -16.6 and HEK293 cytotox SP -8.8.
`Cc1ccc(NCC(=O)c2ccccc2)cc1Cl` gave HSF1 inhib -21.5, HSF1 activator -25.3, MITF act 11.9 and esBAF inh 34.6.
`Cc1ccc(NC(=O)CSc2n[nH]c(-c3cccnc3)n2)c(Br)c1` gave Wnt bcat act -1.9, HSF1 inhib 2.9, HSF1 activator 5.2, MITF act -15.5 and esBAF inh 1.0.
For COc1cccc(-c2nc(-c3ccc(NC(=O)c4cccs4)cc3)no2)c1 the results were HSF1 inhib 21.6, HSF1 activator 28.4, MITF act 52.1, esBAF inh 62.0*, Ring1 derepress 1.1, Fgf4 repress 0.861, Bmi1 derepress 1.5, A549 cytotox -15.0, HepG2 tox SP -6.2 and HEK293 cytotox SP -18.3.
Cc1ccc(/C=N/n2c(-c3ccccc3)n[nH]c2=S)cc1 was read as Wnt bcat act -0.7, HSF1 inhib -6.0, HSF1 activator -22.8 and esBAF inh -2.9.
COC(=O)CN(C)C(=O)c1ccc2nc(Cc3cccc(Cl)c3)oc2c1 was read as Wnt bcat act 22.8, HSF1 inhib 19.9, HSF1 activator 37.5, MITF act 106.7*, esBAF inh 65.8*, Ring1 derepress 1.16, Fgf4 repress 1, Bmi1 derepress 1.28, A549 cytotox -17.7, HepG2 tox SP -19.7 and HEK293 cytotox SP -13.9.
